# A number with no mark means an inactive call. Records with an inconclusive call do not appear. Where a call stands in place of a potency, no number is given. The source made the active and inactive calls. Unless noted, calls follow the shape of the dose curve; as a rule, active = well fitted curve in the direction sought with a large enough effect in the repeat runs; inconclusive = weak or mixed curves; inactive = no such curve, though single readings can be large; an effect the other way counts as inactive or inconclusive.
# What was measured:
# [1] = A CellTox Green Cytotoxicity Assay to monitor cytotoxicity in HEK293 cells - 32 hour (AID 1224881); also: nearly all actives have a fitted effect of over 40% in size
# How it was run: (§1)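 Fluorescence from a DNA-binding dye excluded by viable cells was measured repeatedly in the same HEK293 wells (600 cells/well) during continuous compound exposure at 37 C. Each assay gives one read point: 0, 8, 16, 24, 32 or 40 h.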
# [2] = A CellTox Green Cytotoxicity Assay to monitor cytotoxicity in HepG2 cells - 0 hour (AID 1224882); also: nearly all actives have a fitted effect of over 35% in size
# How it was run: (§2)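 Real-time cytotoxicity: fluorescence of a cell-impermeant cyanine dye binding DNA of dead HepG2 cells, measured repeatedly (0–40 h) during compound exposure at 37 C. Cells seeded 600/well with reagent, dosed after 5 h.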
# [3] = A CellTox Green Cytotoxicity Assay to monitor cytotoxicity in HepG2 cells - 32 hour (AID 1224883); also: nearly all actives have a fitted effect of over 50% in size
# How it was run: as §2
# [4] = A CellTox Green Cytotoxicity Assay to monitor cytotoxicity in HEK293 cells - 8 hour (AID 1224884); also: nearly all actives have a fitted effect of over 35% in size
# How it was run: as §1
# [5] = qHTS RealTime-Glo MT Cell Viability Assay in HepG2 cells - 16 hour (AID 1224885); also: nearly all actives have a fitted effect of over 50% in size
# How it was run: (§3)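 Luminescence read-out: viable HepG2 cells reduce a prosubstrate to a NanoLuc substrate, giving a signal proportional to live cell number. Reads taken at 0, 8, 16, 24, 32 and 40 h of compound exposure at 37 C.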
# [6] = qHTS RealTime-Glo MT Cell Viability Assay in HEK293 cells - 24 hour (AID 1224886); also: nearly all actives have a fitted effect of over 50% in size; also: potency is read from the fitted curve at half-maximal effect
# How it was run: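 Nonlytic real-time viability readout: viable cells convert prosubstrate to NanoLuc substrate, giving luminescence proportional to live cell number. HEK293, 600 cells/well, compound added after 5 h, continuous culture at 37 C.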
# [7] = qHTS RealTime-Glo MT Cell Viability Assay in HEK293 cells - 8 hour (AID 1224887); also: nearly all actives have a fitted effect of over 50% in size; also: potency is read from the fitted curve at half-maximal effect
# How it was run: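 Luminescence, which tracks viable cell number through reduction of the prosubstrate to a NanoLuc substrate, was read over continuous 37 C culture. Cells (600/well) were premixed with reagent and rested 5 h before 23 nL of compound in DMSO was pinned.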
# [8] = A CellTox Green Cytotoxicity Assay to monitor cytotoxicity in HEK293 cells - 16 hour (AID 1224888); also: nearly all actives have a fitted effect of over 35% in size
# How it was run: as §1
# [9] = qHTS RealTime-Glo MT Cell Viability Assay in HepG2 cells - 0 hour (AID 1224889); also: nearly all actives have a fitted effect of over 50% in size
# How it was run: as §3
# [10] = qHTS assay to identify small molecule antagonists of the estrogen receptor alpha (ER-alpha) signaling pathway using the BG1 cell line in the presence of 0.1 nM 17-beta-estradiol - cell viability counter screen (AID 1259241); also: nearly all actives have a fitted effect of over 40% in size
# How it was run: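 The cell line endogenously expresses full-length ER-alpha and carries four EREs driving luciferase. Cells are cultured 5 days hormone-free, treated 22 hr with compounds and 0.1 nM estradiol, then viability is read by fluorescence.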
# [11] = qHTS assay to identify small molecule HDAC inhibitors (AID 1259364); also: top concentration of the series differs between compounds; nearly all actives have a fitted effect of over 45% in size
# How it was run: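 Luminescence read after 30 min room-temperature HDAC-Glo incubation measures cellular class I/II HDAC activity. Compounds were applied for 2 hr at 37 C to HCT-116 wild-type cells seeded the day before.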
# [12] = qHTS assay to identify small molecule HDAC inhibitors - cell viability counter screen (AID 1259365)
# How it was run: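 Viability readout: CellTiter-Glo luminescence. Wild-type HCT-116 cells, 2hr compound treatment following overnight attachment at 37 C.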
# [13] = qHTS assay to identify small molecule agonists of the sonic hedgehog signaling (Shh) pathway - cell viability counter screen (AID 1259366); also: nearly all actives have a fitted effect of over 50% in size
# How it was run: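 Viability measured fluorometrically (CellTiter-Fluor, 1hr, 37C) in 3T3 Gli1-Luc reporter cells after 23hr compound exposure within a 24hr incubation at 37C/5% CO2.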
# [14] = qHTS assay to identify small molecule antagonists of the sonic hedgehog signaling (Shh) pathway - cell viability counter screen (AID 1259367); also: nearly all actives have a fitted effect of over 55% in size
# How it was run: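 Fluorescence read-out (CellTiter-Fluor, 1 hr at 37C) taken after 23 hr compound treatment of 3T3 Gli1-Luc cells stimulated with conditioned medium. Cells were seeded at 2,000 per well and pre-incubated 4 hr.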
# [15] = qHTS assay to identify small molecule agonists of the sonic hedgehog signaling (Shh) pathway (AID 1259368; calls by dose curve;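 also: NIH/3T3-derived 3T3Gli1-Luc cells carrying a stable Gli1-driven firefly luciferase reporter; series mostly up to about 92 µM; nearly all actives have a fitted effect of over 15% in size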)
# How it was run: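 Luminescence was read after 30 min at room temperature with luciferase reagent. Before that, 3T3Gli1-Luc cells (NIH/3T3 clone, stable Gli1-Luc reporter; 2,000/well) were exposed to compounds for 24 hr at 37C, 5% CO2, compounds being added 4 hr post-plating.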
# [16] = qHTS assay to identify small molecule antagonists of the androgen receptor (AR) signaling pathway using the MDA cell line in the presence of 0.5 nM R1881 - cell viability counter screen (AID 1259242); also: nearly all actives have a fitted effect of over 45% in size
# How it was run: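 Live-cell protease activity was measured by CellTiter-Fluor fluorescence after 30 min. Before that, MDA-kb2 MMTV-luciferase cells had 16 hr at 37C without CO2, exposed to test compounds and 0.5 nM R1881 final.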
# [17] = target: Estrogen receptor (Homo sapiens) (UniProt P03372); experiment: qHTS assay to identify small molecule antagonists of the estrogen receptor alpha (ER-alpha) signaling pathway using the BG1 cell line in the presence of 0.1 nM 17-beta-estradiol (AID 1259244); also: nearly all actives have a fitted effect of over 50% in size
# Sequence of Estrogen receptor (Homo sapiens) (P03372 whole entry, looked up): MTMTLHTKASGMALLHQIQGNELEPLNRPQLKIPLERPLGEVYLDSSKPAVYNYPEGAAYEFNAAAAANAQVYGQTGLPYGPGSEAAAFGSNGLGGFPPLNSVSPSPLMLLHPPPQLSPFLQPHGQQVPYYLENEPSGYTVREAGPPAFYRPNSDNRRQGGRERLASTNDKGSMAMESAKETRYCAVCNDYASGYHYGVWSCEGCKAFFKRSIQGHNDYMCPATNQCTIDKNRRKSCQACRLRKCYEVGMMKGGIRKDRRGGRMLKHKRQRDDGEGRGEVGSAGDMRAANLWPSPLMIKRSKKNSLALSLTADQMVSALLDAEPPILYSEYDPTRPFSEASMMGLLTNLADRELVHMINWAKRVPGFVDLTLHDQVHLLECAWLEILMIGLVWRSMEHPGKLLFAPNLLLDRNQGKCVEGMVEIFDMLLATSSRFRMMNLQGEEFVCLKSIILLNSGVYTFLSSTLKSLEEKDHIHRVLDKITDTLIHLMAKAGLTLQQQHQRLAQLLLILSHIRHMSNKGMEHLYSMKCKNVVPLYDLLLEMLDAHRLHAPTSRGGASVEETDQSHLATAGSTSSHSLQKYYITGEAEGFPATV
# How it was run: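 Luciferase luminescence (ONE-Glo, 30 min at room temperature) was read after 22 hr at 37C exposure to compounds plus 17beta-estradiol at 0.1 nM final. Cells were VM7Luc4E2 with endogenous ER-alpha and an ERE-driven luciferase, pre-cultured 5 days in hormone-depleted medium.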
# [18] = qHTS assay to identify small molecule phospholipidosis (PLD) inducers (AID 1259344; active = well fitted curve in the direction sought with a large enough effect; an effect the other way counts as inactive or inconclusive)
# How it was run: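 Read-out is LipidTOX Red fluorescence (ex 595/em 615) imaged in HepG2 cells after 24 h compound exposure at 37 C, with Hoechst nuclear counterstain (ex 352/em 461) allowing per-cell normalisation.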
# [19] = A CellTox Green Cytotoxicity Assay to monitor cytotoxicity in HepG2 cells - 8 hour (AID 1224890); also: nearly all actives have a fitted effect of over 45% in size
# How it was run: as §2
# [20] = target: Androgen receptor (Homo sapiens) (UniProt P10275); experiment: qHTS assay to identify small molecule antagonists of the androgen receptor (AR) signaling pathway using the MDA cell line in the presence of 0.5 nM R1881 (AID 1259243); also: nearly all actives have a fitted effect of over 50% in size
# Sequence of Androgen receptor (Homo sapiens) (P10275 whole entry, looked up): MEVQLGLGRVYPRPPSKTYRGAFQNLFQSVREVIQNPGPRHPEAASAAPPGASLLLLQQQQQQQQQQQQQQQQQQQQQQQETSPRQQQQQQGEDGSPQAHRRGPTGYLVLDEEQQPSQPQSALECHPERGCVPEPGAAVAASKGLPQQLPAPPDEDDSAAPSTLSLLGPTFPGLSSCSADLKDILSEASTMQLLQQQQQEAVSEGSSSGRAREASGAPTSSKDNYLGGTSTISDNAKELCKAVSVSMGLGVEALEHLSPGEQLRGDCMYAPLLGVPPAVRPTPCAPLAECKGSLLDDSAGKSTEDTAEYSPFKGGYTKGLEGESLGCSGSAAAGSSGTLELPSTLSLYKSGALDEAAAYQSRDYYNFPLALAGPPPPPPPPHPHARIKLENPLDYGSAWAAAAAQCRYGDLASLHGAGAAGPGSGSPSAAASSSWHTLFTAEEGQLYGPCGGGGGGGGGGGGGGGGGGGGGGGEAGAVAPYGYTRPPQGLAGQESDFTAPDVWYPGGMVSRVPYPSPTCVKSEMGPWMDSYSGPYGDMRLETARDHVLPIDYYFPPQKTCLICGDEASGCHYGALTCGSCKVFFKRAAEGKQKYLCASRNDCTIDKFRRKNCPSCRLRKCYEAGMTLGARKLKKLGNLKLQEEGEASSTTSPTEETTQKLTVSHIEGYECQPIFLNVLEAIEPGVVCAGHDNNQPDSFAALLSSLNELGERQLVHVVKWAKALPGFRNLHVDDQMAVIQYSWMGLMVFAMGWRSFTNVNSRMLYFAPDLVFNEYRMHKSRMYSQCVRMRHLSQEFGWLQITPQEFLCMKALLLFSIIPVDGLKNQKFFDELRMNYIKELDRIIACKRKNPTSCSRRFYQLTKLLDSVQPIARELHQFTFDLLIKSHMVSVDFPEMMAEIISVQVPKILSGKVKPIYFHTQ
# How it was run: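 Luminescent reporter readout (ONE-Glo, 30 min, room temperature) after 16 hr co-treatment of MDA-kb2 cells with test compounds and 0.5 nM R1881 final, at 37C without CO2. The MMTV-driven luciferase responds to both AR and GR.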
Compound,Potency [1],outcome [2],Potency [3],Potency [4],outcome [5],Potency [6],Potency [7],outcome [8],Potency [9],Potency [10],Potency [11],outcome [12],Potency [13],Potency [14],outcome [15],outcome [16],Potency [17],outcome [18],outcome [19],Potency [20]
CCOCCOCCOCC,inactive,inactive,inactive,inactive,inactive,inactive,inactive,inactive,inactive,inactive,inactive,inactive,inactive,inactive,inactive,,,,,
O=C(O)Cc1cn(-c2ccccc2)nc1-c1ccc(Cl)cc1,inactive,inactive,inactive,inactive,inactive,inactive,inactive,inactive,inactive,inactive,inactive,inactive,inactive,inactive,inactive,inactive,inactive,inactive,,
O=C1O[C@@H]2[C@@H](O)[C@H](O)O[C@@H]2[C@H]1O,inactive,inactive,inactive,inactive,inactive,inactive,inactive,inactive,,inactive,inactive,inactive,inactive,inactive,inactive,inactive,inactive,inactive,inactive,
CCN(CC)CC(=O)Nc1c(C)cccc1C,inactive,inactive,inactive,inactive,inactive,9.52 µM (active),10.7 µM (active),inactive,inactive,inactive,inactive,inactive,inactive,inactive,inactive,inactive,,inactive,,inactive
CC(COC(C)(C)C)OCCCO (centres undefined),inactive,inactive,inactive,inactive,inactive,inactive,inactive,inactive,inactive,inactive,inactive,inactive,inactive,inactive,inactive,inactive,,,inactive,
O=C1CCCC(=O)O1,inactive,inactive,inactive,inactive,inactive,inactive,inactive,inactive,inactive,inactive,inactive,,inactive,inactive,inactive,inactive,,,,
NS(=O)(=O)c1cc2c(cc1Cl)CN(C1CCCCC1)C2=O,inactive,inactive,inactive,inactive,inactive,9.52 µM (active),9.52 µM (active),inactive,,inactive,inactive,inactive,inactive,inactive,inactive,inactive,,,inactive,inactive
CC(=O)N[C@@H](CCC(=O)O)C(=O)O,inactive,inactive,inactive,inactive,inactive,inactive,inactive,inactive,inactive,,inactive,inactive,inactive,inactive,inactive,,,inactive,inactive,

# From PubChem BioAssay (Tox21)
